From PubChem BioAssay AID504521 (NMMLSC, 2011) come the findings set out here.

The other results are listed elsewhere or left out. A number with no mark means an inactive call.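 The calls were made as follows: active = compounds whose bead fluorescence drops by more than 37 kMESF across the dose range, marking them as dye quenchers; inactive = the rest.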

This assay in a line: aptamer fluorescence quenchers, flow cytometry – biochemical, cherry pick 1, bead-based flow cytometry, artefact control for GRK2 RNA aptamer inhibitor project, dose response (AID 504521). To be noted: Fluorescent RNA aptamer beads, quenching, stronger effect = higher value. In general terms: Flow cytometry measures light scatter and fluorescence of single cells or particles in a stream.

On to `COc1ccc(N2C(=O)/C(=C/c3ccco3)C(=O)NC2=S)cc1`, for which the fluorescence change (kMESF span) is 12 kMESF.
